PfHsp90 set2: growth inhibition of PfHsp90-expressing yeast, primary screen, antimalarial PfHsp90 inhibitor project, S. cerevisiae, BacTiter-Glo luminescence, single point, set 2; 0.32% of 310,000 active; inhibition, % at 9.4 µM; BacTiter-Glo ATP, 48 h; yeast lacking PDR1 and PDR3 efflux regulators;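 active = every replicate shows inhibition above about 80%, whatever the replicate mean, limit read from the data; inconclusive = mean inhibition reaches the set limit but some replicate falls short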;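 also: 0% = DMSO neutral controls and 100% = 20 µM radicicol positive controls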
NSD2 HMT inh: NSD2 histone methyltransferase inhibitors, primary screen, biochemical, AlphaScreen, single concentration, set 2. Histone-lysine N-methyltransferase NSD2 (Homo sapiens), O96028. NSD2 peptide methylation, 120 min. inhibition, % at 12.5 µM. 0.54% of 310,000 active. AID 743445, 2014; in the data active = inhibition above about 50%
Target sequence (O96028 whole entry, looked up): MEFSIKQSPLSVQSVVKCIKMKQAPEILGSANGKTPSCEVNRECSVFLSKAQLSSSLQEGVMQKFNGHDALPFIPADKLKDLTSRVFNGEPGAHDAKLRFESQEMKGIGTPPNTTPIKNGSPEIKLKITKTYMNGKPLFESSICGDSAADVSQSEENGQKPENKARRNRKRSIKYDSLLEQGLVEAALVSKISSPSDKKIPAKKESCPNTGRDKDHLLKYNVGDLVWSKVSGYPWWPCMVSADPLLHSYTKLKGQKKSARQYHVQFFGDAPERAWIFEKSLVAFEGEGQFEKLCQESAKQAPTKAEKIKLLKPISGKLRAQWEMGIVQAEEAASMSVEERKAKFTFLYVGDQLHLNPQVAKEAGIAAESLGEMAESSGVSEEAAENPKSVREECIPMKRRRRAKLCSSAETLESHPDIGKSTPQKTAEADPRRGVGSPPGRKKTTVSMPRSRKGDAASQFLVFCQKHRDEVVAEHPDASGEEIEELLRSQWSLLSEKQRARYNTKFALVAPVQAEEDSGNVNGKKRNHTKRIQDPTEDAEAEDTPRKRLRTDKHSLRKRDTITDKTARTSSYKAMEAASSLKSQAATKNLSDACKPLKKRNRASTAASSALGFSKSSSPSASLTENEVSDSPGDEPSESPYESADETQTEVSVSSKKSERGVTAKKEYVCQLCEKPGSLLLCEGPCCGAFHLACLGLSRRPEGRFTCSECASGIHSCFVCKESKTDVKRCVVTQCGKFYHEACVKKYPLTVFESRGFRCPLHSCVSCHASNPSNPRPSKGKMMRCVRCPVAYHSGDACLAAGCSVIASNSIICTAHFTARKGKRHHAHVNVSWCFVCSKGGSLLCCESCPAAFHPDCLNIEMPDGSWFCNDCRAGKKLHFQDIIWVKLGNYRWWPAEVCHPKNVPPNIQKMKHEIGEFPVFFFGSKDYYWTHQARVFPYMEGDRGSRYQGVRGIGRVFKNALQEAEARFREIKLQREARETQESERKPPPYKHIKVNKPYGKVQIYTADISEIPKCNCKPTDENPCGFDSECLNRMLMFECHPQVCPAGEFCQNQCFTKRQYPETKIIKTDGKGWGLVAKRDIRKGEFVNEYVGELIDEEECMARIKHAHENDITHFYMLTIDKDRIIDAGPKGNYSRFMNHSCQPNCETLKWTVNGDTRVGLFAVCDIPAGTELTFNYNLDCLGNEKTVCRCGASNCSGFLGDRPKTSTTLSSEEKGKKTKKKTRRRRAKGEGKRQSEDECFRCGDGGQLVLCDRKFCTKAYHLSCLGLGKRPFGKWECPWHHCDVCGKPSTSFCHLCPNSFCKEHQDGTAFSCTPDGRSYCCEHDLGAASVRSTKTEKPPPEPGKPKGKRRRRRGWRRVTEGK
MITF TRPM1 inh: inhibitors of MITF-dependent TRPM1 promoter reporter, primary screen, cell-based, SK-MEL-5, single point, luciferase; AID 488899, 2010; SK-MEL-5 TRPM1 promoter luciferase, 24 h; inhibition, % at 12.5 µM; 0.83% of 330,000 active;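 active = mean inhibition across replicates of 60% or more, whatever share of single replicates reaches that level; inconclusive = some that reach 60%, reason not given; inactive = mean inhibition across replicates below 60%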
Wnt act: Wnt/beta-catenin pathway activators, primary screen, cell-based, plate reader, single point. Wnt/beta-catenin reporter cell assay, activator. activation, % at 9.35 µM. 1.2% of 300,000 active. AID 743398, 2014; in the data active = activation above about 30%, passing the limit was not always enough; inconclusive = no clear call, values can overlap the other calls;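 also: 0% = neutral control wells and 100% = positive control wells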
N-glyco inh: increase of ERlucT glycosylation luciferase signal, primary screen, N-linked glycosylation inhibitor project, D54 ERlucT cells, luminescence, set 2; D54 ERlucT glycosylation luciferase reporter, 24 h; percent of 100 nM tunicamycin response; reporter increase, % at 12.5 µM; 0.23% of 360,000 active;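 active = mean luciferase reporter signal, scaled so untreated is 0 and the glycosylation-blocking control 100, at or above a set limit in every replicate; inconclusive = mean reaches the limit but not every replicate does; inactive = mean below the limit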;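 also: luciferase carries N-glycosylation sites so blocking glycosylation raises the light; 0% = median of neutral control wells and 100% = median of 100 nM tunicamycin wells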
MITF act: activators of MITF-driven TRPM1 promoter reporter, primary screen, cell-based, SK-MEL-5, luciferase, single point. SK-MEL-5 TRPM1-promoter luciferase, 24 h; % of positive control, neutral wells = 0. activation, % at 12.5 µM. 0.75% of 300,000 active. AID 588334, 2011;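 active = mean activation of at least 80% with every replicate also reaching 80%; inconclusive = mean reaches 80% but some replicate falls short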;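 also: 0% = neutral control wells and 100% = parthenolide positive control wells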
An asterisk follows results filed as active; ? = inconclusive; nt = no result given. A selection: hits, their analogues and other compounds. The true share with any hit is near 2.9%.

SMILES | PfHsp90 set2 | NSD2 HMT inh | MITF TRPM1 inh | Wnt act | N-glyco inh | MITF act
O=C(CSc1nnc(COc2ccccc2)n1-c1ccccc1)Nc1ccc2c(c1)OCCO2 | nt | -1 | nt | nt | nt | nt
CCOC(=O)N1CCN(C(=O)c2cccc(S(=O)(=O)Nc3ccc(OC)cc3)c2)CC1 | nt | 2 | 7 | 2 | -1 | -6
O=C(NC(=S)Nc1cccnc1Cl)c1ccc(Cl)cc1 | 3 | nt | -35 | 36* | -5 | 34
COC(=O)Cc1cc(=O)n2[nH]c(C(F)(F)F)nc2n1 | -7 | 1 | 4 | nt | 1 | -2
O=C(COc1ccc2ccc(=O)oc2c1)OCc1ccccc1 | 28 | 1 | -6 | -6 | 2 | 1
O=C(CCl)N(c1ccccc1)C1CCCCC1 | -13 | -5 | 95* | 3 | -22 | -94
C=C1C(=O)OC2C1CCC(C)=C1C(=O)C3OC3(C)C12 (stereo not given) | -5 | nt | 105* | -2 | -18 | -105
O=C(Nc1ccccn1)c1ccc(Br)s1 | -40 | 1 | -69 | 0 | -4 | nt
CC(C)C[C@H]1CN(CCCC[C@H]2CNC(=O)C(=O)N2CCc2ccccc2)C(=O)C(=O)N1CCc1ccc(O)cc1 | nt | nt | nt | -1 | nt | nt
O=C1/C(=C/c2ccco2)CCc2ccccc21 | 15 | 11 | -23 | 24 | -2 | 22
CN(C)C=NC(=O)c1cc(C(=O)c2ccc(C(C)(C)C)cc2)c[nH]1 | -10 | 1 | -84 | 15 | -7 | 86*
COC(=O)c1c(C)[nH]c(C(=O)OCC(=O)c2ccc(C)s2)c1C | 9 | -1 | -83 | -1 | -1 | 89*
COc1ccc2[nH]c(C(=O)N/N=C/c3ccccc3OC)cc2c1 | 0 | 1 | 8 | 1 | 37* | -7
CCN(C(=O)C1CCCN1S(=O)(=O)c1cccnc1)c1ccccc1 (stereo not given) | nt | -2 | nt | nt | nt | nt
C/C(=C\c1ccccc1)C(=O)Nc1ccc(Cl)cn1 | -7 | -8 | -95 | 33* | -12 | nt
CC(=O)Nc1ccc2c(O)cc(S(=O)(=O)O)cc2c1 | -3 | 10 | 21 | 2 | 0 | -22
CCNC(=O)C1(C)CCCN(Cc2ccc(-n3ccnc3)cc2)C1 (stereo not given) | nt | 4 | nt | -2 | 1 | nt
COc1cc2nc(NC(=O)c3ccco3)sc(=O)c2cc1OC | 7 | 0 | -14 | -5 | ? | nt
Cc1cc(C)c2nc(NCc3ccccc3O)sc2c1 | 7 | nt | -161 | 16 | 0 | 95*
O=C(Nc1nc2ccccc2[nH]1)c1cccc(Br)c1 | -6 | 3 | -14 | 24 | 8 | 15
O=C(N/N=C/c1cc(Br)ccc1O)c1ccncc1 | 15 | -2 | 76* | -3 | 1 | -75
Nc1ccccc1-c1nc2ccccc2s1 | -35 | -4 | -48 | 46* | -4 | 42
CC(C)c1ccc2c(c1)CCC1C(C)(CN)CCCC21C (stereo not given) | -25 | nt | 98* | -11 | -14 | -97
CC(=O)N1CCN(c2ccc(N3CCN(Cc4ccccc4)[C@@H](C)C3)c(C)c2)[C@@H](C)C1 | nt | nt | nt | -5 | nt | nt
O=C(Nc1ccccc1)C1CCCCC1 | 13 | -4 | 12 | nt | 0 | -13
SMILES | PfHsp90 set2 | NSD2 HMT inh | MITF TRPM1 inh | Wnt act | N-glyco inh | MITF act
CCN(CC)S(=O)(=O)c1cc(NC(=O)C(CC(C)C)NC(N)=O)ccc1C (stereo not given) | nt | -2 | 7 | 13 | -1 | -6
COc1cc(C=CC(=O)c2ccccc2)cc(OC)c1OC | nt | 3 | nt | -1 | 1 | nt
NC(=O)CC(NC(=O)Cc1ccc(Br)cc1)c1ccc(NC2CCCCCCC2)c([N+](=O)[O-])c1 (stereo not given) | -13 | nt | -6 | 2 | 13 | 6
CCC(=O)Oc1ccc(-c2cnc3ccccc3n2)cc1 | 11 | -1 | -45 | 28 | -7 | 50
COc1ccc(CC(=O)OCC(=O)Nc2ccc(Cl)cc2C)cc1 | nt | -2 | -3 | 0 | 0 | 5
O=S(=O)(Nc1cccc(-c2ccc(N3CCCCCC3)nn2)c1)c1cccc(F)c1 | 0 | 2 | -94 | 29 | -9 | 98*
CC(C)c1ccc2nc(N)sc2c1 | 9 | 1 | -95 | 11 | -5 | 92*
O=C(c1ccccc1)c1ccccc1N1C(=O)C=CC1=O | 107* | 3 | 43 | -12 | -11 | nt
CCC(C)(C)c1ccc(OCCCC[n+]2cccc(C)c2C)c(C(C)(C)CC)c1 | 110* | 12 | 71* | -14 | 15 | nt
O=C(NNc1cc(Cl)ccc1Cl)C1CCC1 | 9 | 0 | 5 | 1 | -1 | -2
CC(C)[C@H]1/C(=C/C2CC2)N2C(=O)C[C@H](c3cccc(C(F)(F)F)c3)N=C2N1Cc1ccc2c(c1)OCO2 | nt | -2 | nt | nt | nt | nt
COc1ccc(C(=O)Nc2ccc3oc(Cc4ccc(Cl)cc4)nc3c2)cc1OC | -12 | nt | 10 | -1 | -6 | -9
COc1ccc(C(=O)Nc2ccc(Cl)c(S(=O)(=O)N3CCOCC3)c2)cc1 | nt | -2 | 11 | -3 | -4 | -9
Cc1ccc(C=NNC(=O)CSc2nc3sc4c(c3c(=O)n2-c2ccccc2)CCCC4)s1 | nt | -14 | nt | nt | nt | nt
O=C(CN1C(=O)c2ccccc2S1(=O)=O)c1ccc(OC(F)F)cc1 | 7 | 0 | 65* | nt | -19 | -65
CCCCCCCCCCCCCCCC[n+]1cccc(C(=O)N(CC)CC)c1 | 107* | -1 | 18 | -7 | -4 | -16
O=C1CCCC/C1=N\Nc1ccc(OCc2ccccc2)cc1 | 9 | 1 | -34 | nt | 0 | 43
COc1ccccc1N(C)S(=O)(=O)c1ccc(C(=O)Nc2cccc(Br)c2)cc1 | -2 | -3 | 7 | 0 | -1 | -7
COc1ccc(-n2cc(CNCCN3CCOC3=O)c(-c3ccccc3Cl)n2)cc1 | -20 | -2 | -3 | 4 | 2 | -1
CC(=O)c1ccc(NC(=O)COC(=O)c2ccc(F)cc2F)cc1 | 5 | nt | -7 | 0 | 4 | 5
Oc1cc(-c2ccc(N3CCCCC3)nc2)cc2cccnc12 | 111* | nt | -12 | nt | -7 | 16
CCN(CC)CCC(c1ccc(N(C)C)cc1)c1c(OC)cc(OC)c2ccc(=O)oc12 (stereo not given) | 1 | nt | 8 | -2 | -2 | -5
COc1cccc(CNC(=O)CSc2nnc3c(n2)[nH]c2ccc(OC)cc23)c1 | -10 | nt | 12 | -2 | 5 | -8
COc1cccc(C(=O)Nc2nc(C)cs2)c1 | 1 | 5 | -35 | 44* | -5 | 38
Nc1ccccc1C(=O)/C=C/c1ccc2c(c1)OCO2 | 13 | nt | -84 | 35* | -7 | 85*
O=c1[nH]c(=O)n([C@H]2C[C@H](O)[C@@H](CO)O2)cc1Br | -3 | nt | 21 | 46* | 48* | -21

Source: PubChem
